G9a block: blocks human histone lysine methyltransferase G9a. Potency, µM (series often up to 102 µM), for inactives: at the highest dose activity, negative = inhibition, actives largely listed as inhibitors. G9a H3K9 monomethylation, AlphaScreen, 2 h. Q96KQ7. 8.8% of 350,000 active; further: potency means the concentration at half of the fitted maximal effect; on the % scale 0 is the no-effect control and ±100 the full control effect; nearly all actives have a fitted effect of over 75% in size
Target sequence (Q96KQ7 913-1193 limits assumed): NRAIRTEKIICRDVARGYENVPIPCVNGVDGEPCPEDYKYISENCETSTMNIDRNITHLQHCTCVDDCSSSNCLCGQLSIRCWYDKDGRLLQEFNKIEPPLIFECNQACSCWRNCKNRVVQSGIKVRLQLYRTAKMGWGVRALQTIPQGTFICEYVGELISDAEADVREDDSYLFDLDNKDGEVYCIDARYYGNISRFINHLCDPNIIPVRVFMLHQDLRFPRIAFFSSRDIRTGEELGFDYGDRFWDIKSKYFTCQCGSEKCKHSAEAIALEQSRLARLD
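Quantitative HTS format: methyltransferase activity on a biotin-tagged H3K9 peptide is measured by AlphaScreen, using a rabbit anti-monomethyl-H3K9 antibody with streptavidin donor and anti-IgG acceptor beads. Final levels are 20 nM enzyme, 500 nM peptide, 20 uM SAM; 2 h RT.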
HP1b binding inh: blocks HP1-beta chromodomain binding to methylated histone tails | Potency, µM (highest dose often 114 µM), without a hit: at the top dose activity change, negative = inhibition, most hits filed as inhibitors | P83916 | 0.56% of 390,000 active | AlphaScreen HP1-beta / biotin-H3K9me3 peptide binding; further: potency means the concentration at half of the fitted maximal effect; nearly all actives have a fitted effect of over 70% in size
Target sequence (P83916 whole entry, looked up): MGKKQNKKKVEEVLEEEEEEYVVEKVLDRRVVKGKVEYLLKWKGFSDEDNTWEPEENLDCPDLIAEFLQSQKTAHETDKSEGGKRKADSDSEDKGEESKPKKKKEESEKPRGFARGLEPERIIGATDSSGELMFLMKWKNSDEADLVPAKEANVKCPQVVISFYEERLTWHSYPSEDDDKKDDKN
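Compound inhibition of the preformed complex between 50 nM HP1-beta and 50 nM biotinylated H3K9me3 peptide was read by AlphaScreen. Buffer was PBS pH 7.4 with 0.01% Tween-20. Incubations ran 30 min at room temperature, with 10 ug/mL donor/acceptor beads.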
Six1-Eya2 blk: blocks human Six1 binding to Eya2; Q15475+O00167; AlphaScreen GST-Six1/His-Eya2 binding, biochemical; active compounds read low; activity change, % (test concentration not listed); 0.56% of 360,000 active; AID 651725; in the data active means activity change below about -65%; inconclusive means mostly about -30% to -63%; further: on the % scale 0 is the no-effect control and ±100 the full control effect
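AlphaScreen with GST-Six1 and His-Eya2 (5X mix: 250 nM and 500 nM), glutathione donor and nickel acceptor beads; buffer 50 mM Tris pH 8.0, 300 mM NaCl, 1 mM TCEP; 1 h at 37 C in the dark.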
BAZ2B inh: BAZ2B (human) inhibition. Q9UIF8. AlphaScreen BAZ2B-H3K14Ac peptide displacement. Potency, µM (doses to about 114 µM), without a hit: at the top dose activity change, negative = inhibition, hits mostly inhibitors. 4.4% of 360,000 active. AID 504333; further: potency means the concentration at half of the fitted maximal effect; on the % scale 0 is the no-effect control and ±100 the full control effect; nearly all actives have a fitted effect of over 60% in size
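AlphaScreen luminescence quantifies BAZ2B engagement of H3K14Ac peptide; the protein and biotinylated peptide are both at 50 nM final, buffer PBS pH 7.4 with 0.01% Tween-20, all steps at room temperature.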
CtBP-E1A inh: inhibitors of CtBP/E1A interaction | AlphaScreen GST-E1A/His-CtBP binding, 1536-well; active compounds read low | activity change, % (no concentration beside the values) | 0.49% of 340,000 active | AID 651724; in the data active means activity change below about -65%; inconclusive means mostly about -30% to -63%; further: on the % scale 0 is the no-effect control and ±100 the full control effect
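Homogeneous bead-based format: GST-tagged E1A captured on glutathione donor beads, His-tagged CtBP on nickel acceptor beads; compounds precede bead addition by 2 h at 37 °C.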
JMJD2A Tudor inh: blocks the human JMJD2A Tudor domain; AlphaScreen JMJD2A-Tudor / H3K4me3 peptide binding; Potency, µM (doses to about 114 µM), for inactives: at the top dose activity change, negative = inhibition, hits mostly inhibitors; 4.4% of 390,000 active; further: potency means the concentration at half of the fitted maximal effect; on the % scale 0 is the no-effect control and ±100 the full control effect; nearly all actives have a fitted effect of over 50% in size
The depositor's hits bear a star; ? = inconclusive; nt = no result given; [ ] = remark or other dose. Hits are enriched below; roughly 10% of the tested compounds scored in any of these assays. Unless noted, the call rests on the fitted dose curve; in most records, active means well fitted inhibition curve with a large enough effect; inconclusive means small, poorly fitted or top-dose-only effect; inactive means no such curve, though single readings can be large or run the other way.

SMILES	G9a block	HP1b binding inh	Six1-Eya2 blk	BAZ2B inh	CtBP-E1A inh	JMJD2A Tudor inh
CCOC(=O)C1CCCN(C(=O)c2ccc(SC(F)(F)F)cc2)CC1 (centres undefined)	nt	nt	-4	nt	6	nt
Cn1c(=O)n(-c2ccc(Br)cc2F)c(=O)c2sc3ccccc3c21	?	54%	nt	2%	nt	-5%
N#CC1=C(Nc2ccccc2Cl)SC2(CCCC2)NC1=O	nt	nt	2	nt	4	nt
Cc1cc(C([O-])=C(C(=S)Nc2ccccc2)[n+]2ccccc2)c(C)n1-c1ccccc1	nt	?	-21	nt	-19	32µM*
CC1CCCCC12NC(=S)N(c1ccccc1)N2 (centres undefined)	nt	?	4	-15%	8	11µM*
Cc1ccc(N2C(=O)c3ccccc3C2O)nc1 (centres undefined)	?	nt	nt	3%	nt	nt
COc1ccccc1-c1noc(-c2ccc(N(C)Cc3ccccc3)c([N+](=O)[O-])c2)n1	?	5%	nt	-13%	nt	-24%
CCCOc1ccccc1OCC(=O)Nc1cc(Cl)ccc1-n1cncn1	45µM*	18%	4	5%	0	-1%
CCOC(=O)[C@]12CCC=C1N(Cc1cccc3ccccc13)C(=O)[C@H](CC(=O)NCC13CC4CC(CC(C4)C1)C3)C2	nt	nt	-6	nt	-1	nt
NS(=O)(=O)c1cc(C(=O)OCC(=O)N2CCOCC2)ccc1Cl	7%	3%	5	3%	3	-17%
Cn1nc(C(=O)Nc2cc(F)ccc2F)c2c1-c1ccccc1SC2	-24%[59 µM]	41%	nt	-3%	nt	-16%
O=C(CSc1nc2ccccc2c(=O)n1-c1ccc(F)cc1F)Nc1ccc2c(c1)CCC2	-8%[59 µM]	30%	-1	-21%	nt	-22%
CN1CN(C)c2cccc3cccc1c23	1.4µM*	?	-13	?	-10	-38%
Cc1noc(C)c1COC(=O)c1cc2c(C)nn(-c3ccc(F)cc3)c2s1	-5%	35%	5	5%	2	-5%
Cc1c(N=C(N)/N=C(\N)Nc2ccc(Br)cc2)c(=O)n(-c2ccccc2)n1C	43%[59 µM]	13%	0	14%	8	32µM*
CCc1nnc(NC(=O)CSc2nnc(-c3cc4ccccc4cc3O)n2CC)s1	28µM*	12%	-14	1%	-11	1%
Cc1ccc(OCCSc2nc3ccccc3n2CC(=O)N2CCCCC2)c(C)c1	14µM*	3%	nt	-25%	nt	-30%
O=C(NCc1nc2ccccc2[nH]1)c1cccc(S(=O)(=O)N2CCCCC2)c1	?	-6%	4	-13%	21	-19%
O=C(O)CC(c1ccccc1)c1ccc2c(c1)OCO2 (centres undefined)	nt	nt	-5	nt	-2	nt
CC1CCCCN1S(=O)(=O)c1ccc(C(=O)N(CCCN(C)C)c2nc3ccc(Br)cc3s2)cc1 (centres undefined)	nt	-17%	?	?	?	45µM*
O=C(Cc1nc2ccccc2[nH]1)c1ccc(Br)cc1	45µM*	19%	-4	-27%	-1	-29%
CCOC(=O)c1c(NC(=O)c2cc(-c3ccc(OC)c(OC)c3)on2)sc2c1CCCC2	4µM*	51%	nt	11%	nt	0%
CCn1c(O)c(C=Nc2ccccc2)sc1=S	?	42%	4	6%	8	-11%
CCOC(=O)N1CCN(S(=O)(=O)c2ccc(C(=O)Nc3sc4c(c3C(N)=O)CCN(CC)C4)cc2)CC1	50µM*	22%	0	?	-9	-26%
COc1cc(/C=N/Nc2ccc(F)cc2F)cc(OC)c1OC	1.8µM*	-3%	3	-35%	7	-4%
O=[N+]([O-])c1ccc(NN=Cc2ccc(O)cc2O)nc1	nt	10%[57 µM]	-69*	nt	-74*	-16%

Source: PubChem BioAssay (National Center for Advancing Translational Sciences (NCATS))
